# From the supplement of paper PMC6555819
# Legend:
# Assay in all cases: PBM binding z-score (relative to random genomic background probes); higher = stronger binding; sequences stand for … in GC…GCGATTGACAGCGTAGAATGAAGG
# [1] = tested on: LXRa:RXRa (NR concentration 270 nM, RXRa partner concentration 90 nM)
# Outline: (§1)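 Each nuclear receptor dimer, without ligand, was incubated for 1 h on custom Agilent 4×180K protein-binding microarrays. Binding was detected with antibodies against each partner (one per run), and scanned fluorescence was regression-normalized. The binding z-scores are referenced to random human genomic background probes.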
# [2] = tested on: LXRa homodimer (NR concentration 270 nM)
# Outline: as §1
# [3] = tested on: LXRb homodimer (NR concentration 270 nM)
# Outline: as §1
# [4] = tested on: PPARg:RXRa (NR concentration 180 nM, RXRa partner concentration 90 nM)
# Outline: as §1
# [5] = tested on: PPARg:RXRa 270nM:90nM, anti-RXR (NR concentration 270 nM, RXRa partner concentration 90 nM)
# Outline: as §1
# [6] = tested on: PPARg:RXRa 30nM:10nM, anti-RXR (NR concentration 30 nM, RXRa partner concentration 10 nM)
# Outline: as §1
# [7] = tested on: PPARg:RXRa 90nM:30nM, anti-RXR (NR concentration 90 nM, RXRa partner concentration 30 nM)
# Outline: as §1
# [8] = tested on: PPARg:RXRa DBDmut IVT, anti-RXR (DBD mutation: RXRa K156A/R161A, NR concentration 270 nM, RXRa partner concentration 90 nM)
# Outline: as §1
Sequence,PBM binding z-score [1],PBM binding z-score [2],PBM binding z-score [3],PBM binding z-score [4],PBM binding z-score [5],PBM binding z-score [6],PBM binding z-score [7],PBM binding z-score [8]
AGTCAAAGTTCAGGACGAGGTAACGTTAAGCACG,3.74,1.1,0.0351,4.29,4.64,2.03,3.86,-0.183
CAAACCAGGTCACAGAGGTCAAAGTCCGTGCGTA,6.8,7.74,2.6,8.73,7.69,5.28,7.12,6.56
TCTCGGAGGACACTAAAGGTCAGAGCTCGACATC,5.15,5.33,0.134,1.47,2.94,2.78,2.97,1.65
ATCGAAAGGTCGACGCGGTGAGTATACACCGTTT,3.4,-0.127,0.391,2.07,2.54,0.887,1.8,-0.0451
AGAATGAGGTCATTAAGATCAGGGAATTGCGGTC,5.58,2.12,1.68,6.93,6.63,3.8,5.83,6.03
TCTAGTTGGTCACGGAGGGCACACACGACGGGTA,0.609,-0.107,0.00573,1.25,2.05,2.8,2.39,2.05
AATACAGGGTCACGAGGCCAGAGTAGGTACGAAT,6,1.22,0.897,8.68,7.43,4.39,6.65,3.9
TCTATTAGTTGATTAGGGCAACCGAAACAGCGGA,0.552,0.193,0.613,0.303,2.14,3.65,2.63,2.02
CGTCCGAGGTCATAGGAGGTCAGTGAAGACAGAT,7.86,5.54,1.19,6.96,6.5,2.81,5.53,3.62
TAGCCTAGGTCACATCGGGCCAGTATACGCTATA,3.44,0.038,0.0362,2.64,2.61,0.683,1.59,2.1
